# Compound activity from PubChem.
# Sampled rows, rich in hits. Any-hit rate of the full collection: about 1.6%.
# KCNQ2 enhance: potentiators of rat KCNQ2 potassium channel. O88943. CHO-K1 KCNQ2, FluxOR thallium flux fluorescence; active compounds read high. B-score at 10 µM. 0.54% of 310,000 active. AID 2239;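 active = fluorescence ratio B-score at least 3 SD of library B-scores, with initial fluorescence B-score within 3 of them, cut at about 5.3 in these data; same plate scores as AID 2156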;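 note: B-score of peak minus minimum over baseline fluorescence ratio after K+ and Tl+ stimulus; positive B-score means potentiation of KCNQ2 with more thallium influx and brighter signal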
# Target sequence (O88943 whole entry, looked up): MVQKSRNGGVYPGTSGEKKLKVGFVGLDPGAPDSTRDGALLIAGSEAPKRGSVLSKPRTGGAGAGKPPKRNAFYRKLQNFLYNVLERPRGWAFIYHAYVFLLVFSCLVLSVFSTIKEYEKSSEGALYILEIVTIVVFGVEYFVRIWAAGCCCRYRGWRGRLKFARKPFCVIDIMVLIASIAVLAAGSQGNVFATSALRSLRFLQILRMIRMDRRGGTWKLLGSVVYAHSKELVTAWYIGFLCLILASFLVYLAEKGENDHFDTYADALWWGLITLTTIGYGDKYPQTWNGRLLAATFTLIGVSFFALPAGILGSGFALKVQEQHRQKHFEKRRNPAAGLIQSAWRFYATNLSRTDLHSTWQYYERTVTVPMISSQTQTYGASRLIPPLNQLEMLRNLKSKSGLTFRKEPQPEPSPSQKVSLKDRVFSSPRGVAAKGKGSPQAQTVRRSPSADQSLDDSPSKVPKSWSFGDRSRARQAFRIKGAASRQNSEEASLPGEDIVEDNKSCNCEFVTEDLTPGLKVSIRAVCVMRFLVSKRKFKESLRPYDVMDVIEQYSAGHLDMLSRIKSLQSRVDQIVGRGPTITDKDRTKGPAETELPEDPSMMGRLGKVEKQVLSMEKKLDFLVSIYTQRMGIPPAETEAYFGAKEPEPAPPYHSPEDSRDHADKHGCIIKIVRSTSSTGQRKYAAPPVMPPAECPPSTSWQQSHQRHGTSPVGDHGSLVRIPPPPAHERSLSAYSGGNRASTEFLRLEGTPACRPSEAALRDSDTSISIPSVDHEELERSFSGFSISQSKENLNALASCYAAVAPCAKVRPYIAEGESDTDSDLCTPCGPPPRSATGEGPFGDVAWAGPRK
# KCNQ2 inh: inhibitors of rat KCNQ2 potassium channel | O88943 | CHO-K1 KCNQ2, FluxOR thallium flux, 20 min; active compounds read low | B-score at 10 µM | 1.1% of 310,000 active;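 active = fluorescence ratio B-score at most minus 3 library SDs, with starting brightness B-score within 2 library SDs, cut at about -5.5 in these data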
# KCNQ2 inh conf: rat KCNQ2 channel inhibition, confirmatory screen; KCNQ2-expressing cells, thallium flux; active compounds read low; activity change, negative = inhibition, % at 10 µM; 57% of 1,000 active; shares compounds with KCNQ2 inh
# KCNQ1 spec: human KCNQ1 activity in KCNQ2 inhibitor specificity screen | activity change, negative = inhibition, % at 10 µM | 15% of 1,000 active | KCNQ1-expressing cells, FluxOR thallium flux fluorescence; active compounds read low | AID 493026 | shares compounds with KCNQ2 inh;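 active = activity change at least 3 SD of negative controls below their mean in both duplicate wells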;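 note: CHO cells stably transfected with KCNQ1 and depolarized by potassium stimulus; peak minus minimum fluorescence over baseline after thallium addition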
# CHO parental ctr: counter-screen for KCNQ2 inhibitors: effect in parental CHO cells. 14% of 1,000 active. AID 493029. thallium flux counter-screen; active compounds read low. shares compounds with KCNQ2 inh. activity change, % at 10 µM
# KCNQ2 patch conf: confirmation of rat KCNQ2 potassium channel inhibitors | KCNQ2-expressing cells, automated patch clamp current | shares compounds with KCNQ2 inh | AID 588531 | calls only at 10 µM | 49% of 550 active
# A number is an active result; n = inactive; x = no result shown; + = active, no number. Unless noted, the rule behind the calls is not given here.
SMILES,KCNQ2 enhance,KCNQ2 inh,KCNQ2 inh conf,KCNQ1 spec,CHO parental ctr,others
CCCc1nc2sc3c(c2c(=O)n1N)CCC3,x,n,x,x,x,
O=C1/C(=C\c2ccncc2)CCc2ccccc21,x,n,x,x,x,
Cc1ccc(NC(=O)C2CCCC2)c(Br)c1,n,n,x,x,x,
O=C(COc1cccc2cccnc12)N/N=C/c1ccc(O)cc1,n,n,x,x,x,
Cc1ccccc1OCCn1cc(C(=O)C(=O)N2CCOCC2)c2ccccc21,n,-8.5,-33%,n,n,KCNQ2 patch conf=+
Cc1cc(C)n(-c2nc3ccccc3nc2N2CCN(C(=O)c3ccc(Cl)cc3)CC2)n1,n,-8.4,-32%,-30%,-24%,KCNQ2 patch conf=+
COc1ccc(CN(CCC(c2ccccc2)c2ccco2)C(=O)c2ccco2)cc1 (centres undefined),n,-6.7,-38%,-43%,-36%,KCNQ2 patch conf=n
Cc1nc2ccccc2c(=O)n1/N=C/c1cn(-c2ccccc2)nc1-c1cccs1,n,-9.1,-36%,n,n,KCNQ2 patch conf=n
CCOc1ccc(OCCC(=O)OCC(=O)Nc2cc(OCC)c(N3CCOCC3)cc2OCC)cc1,x,n,x,x,x,
CCCCCN1CN(S(=O)(=O)c2cccs2)c2nc3ccccc3nc21,x,n,x,x,x,
CCCCOc1ccc(C(=O)N/C(=C\c2cccc([N+](=O)[O-])c2)C(=O)OC(C)C)cc1,n,-6.05,x,x,x,
CN(CCOc1ccccc1)S(=O)(=O)c1ccc2oc3ccccc3c2c1,n,-7.8,-16%,n,n,KCNQ2 patch conf=n
O=S(=O)(NCc1ccc(Cl)cc1)c1cccc2cccnc12,n,n,x,x,x,
C(=N\Nc1nc(N2CCCCC2)nc(N2CCCCC2)n1)/c1c[nH]c2ccccc12,n,-9.3,-36%,n,n,KCNQ2 patch conf=+
CN1/C(=C\C(=O)Nc2cccc(Cl)c2)C(C)(C)c2ccccc21,n,-7.1,-20%,n,n,KCNQ2 patch conf=n
CCCCc1noc(-c2c(-c3ccccc3Cl)noc2C)n1,x,n,x,x,x,
CN(C)c1ccnc(N(Cc2ccccc2)Cc2ccccc2)c1C#N,n,-7.18,n,n,n,
CCC1CCCCN1CCCNC(=O)c1ccc(CS(=O)(=O)c2ccccc2OC)o1 (centres undefined),x,n,x,x,x,
Nc1nc(SCc2ccc(F)cc2)ns1,n,n,x,x,x,
CSCCC(NC(=O)COc1ccccc1)C(=O)NCC1COc2ccccc2O1 (centres undefined),x,n,x,x,x,
O=C(Oc1ccc(Br)cc1C(=S)N1CCOCC1)c1ccccc1,x,n,x,x,x,
Cc1ccc(C)c(NC(=O)CN2C(=O)COc3ccc(S(=O)(=O)N4CCCC4)cc32)c1,n,n,x,x,x,
O=C(COC(=O)CC12CC3CC(CC(C3)C1)C2)Nc1cccnc1Cl,n,-7.3,-38%,n,n,KCNQ2 patch conf=+
Cc1nn(C(C)(C)C)c(OC(=O)c2ccc3c(c2)OCO3)c1Sc1ccccc1,x,n,x,x,x,
CC1CCC(C(C)C)C(OC(=O)Cn2c(-c3ccc(Cl)cc3)[n+](C)c3ccccc32)C1 (centres undefined),n,-6.7,-46%,-46%,-48%,KCNQ2 patch conf=+
SMILES,KCNQ2 enhance,KCNQ2 inh,KCNQ2 inh conf,KCNQ1 spec,CHO parental ctr,others
CC(C)(C)n1nnnc1C(c1ccccn1)N(Cc1ccccc1)Cc1ccc(Cl)cc1 (centres undefined),n,-7.7,-28%,n,n,KCNQ2 patch conf=n
Cc1ccc(NC(=O)OCCN2CCN(Cc3ccccc3)CCC2=O)cc1C,x,n,x,x,x,
Cc1cnc(NC(=O)c2cccc(S(=O)(=O)N3CC(C)OC(C)C3)c2)s1 (centres undefined),n,n,x,x,x,
COc1cccc(-c2nnc(SCC3CNC(=O)O3)n2-c2ccc(Cl)cc2)c1 (centres undefined),n,n,x,x,x,
C=CCn1c(/N=C/c2ccc(N(C)C)cc2)nc2ccccc21,n,-7.3,n,n,n,
O=[N+]([O-])C1C(c2ccccc2)=NOC1c1ccccc1O (centres undefined),n,n,x,x,x,
Cc1ccc(C(=O)NCc2ccncc2)cc1S(=O)(=O)Nc1cccc(C)c1C,x,n,x,x,x,
CC(C)OP(=O)(OC(C)C)C(O)c1ccc(N(C)C)cc1 (centres undefined),x,n,x,x,x,
COCCC(=O)N1CCC(Oc2ccc(C(=O)N3C[C@H]4CC[C@H]3C4)cc2)CC1,n,n,x,x,x,
CN(C(=O)/C=C/c1ccc2c(c1)OCO2)c1ccccc1,n,-6.6,-23%,n,n,KCNQ2 patch conf=n
COc1ccccc1N1CCN(S(=O)(=O)c2cc(Br)cnc2N)CC1,x,n,x,x,x,
Cc1cccc(-n2ccc(=O)c(C(=O)Nc3ccc(S(=O)(=O)Nc4nccc(C)n4)cc3)n2)c1,x,n,x,x,x,
